The values below come from PubChem BioAssay AID720488 (Milwaukee Institute for Drug Discovery, 2013).

Hit rate of the full screen: of about 16,000 compounds, about 960 (6%) were called active. Shown is part of a subset that was picked to be rich in actives. Values without a mark were called inactive.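 How the source made its calls: active means compound fluorescence over control fluorescence at most 0.8, a quencher, or at least a set upper limit, an enhancer; inactive means ratio between 0.8 and the set upper limit.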

The experiment in a line: fluorescence interference in NS3h DNA assay – biochemical, ChemBridge library, Cy5 readout, artefact control for HCV NS3 helicase inhibitor project (AID 720488). The settings on record: Cy5-dT15 DNA with NS3h, at 100 µM, actives lie on both sides, signal over control mean, under 1 quenches.
On to `Cc1cccc(OCC(=O)Nc2ccc(Cl)c(C(F)(F)F)c2)c1`, for which the fluorescence interference ratio was 1.07.

Turning to `CC(C)(C)NC(=O)CN(c1cccc(C(F)(F)F)c1)S(C)(=O)=O`, the fluorescence interference ratio was 1.05. Turning to `N#Cc1c(SCC(=O)c2ccc(Cl)cc2)nc2c(c1-c1ccco1)CCCC2`, the fluorescence interference ratio was 0.953.

On to `COC(=O)C1=C(C)NC2=C(C(=O)c3ccccc32)C1c1cc2c(cc1Br)OCO2` (stereo not given), for which the fluorescence interference ratio is 1.02. Next, `CCN1C(=O)/C(=C\c2cn(Cc3ccc(F)cc3)c3ccccc23)SC1=S`: 1.07. Next, `CSc1ccc(C=Nc2ccc(C#N)cc2)cc1`: 1.07; `COc1ccc(N(CC(=O)Nc2ccc(C(C)C)cc2)S(=O)(=O)c2ccc(C)cc2)c(OC)c1`: 1.04. Turning to `CC(C)Oc1ccc(/C=C(/NC(=O)c2ccccc2)C(=O)Nc2ccccc2)cc1`, the fluorescence interference ratio is 1.01.

In the case of `CCN(CC)c1ccc(C=C2C(=O)N(C)C(=O)N(C)C2=O)c(O)c1`, the fluorescence interference ratio was 2.02 (active).

With `COc1ccc(N2C(=O)C3C4C=CC(C4=C(C)C)C3C2=O)c([N+](=O)[O-])c1` (stereo not given), the fluorescence interference ratio was 0.887.

In the case of `Cc1cccc(N=C2NC(=O)/C(=C\c3ccc([N+](=O)[O-])cc3)S2)c1C`, the fluorescence interference ratio is 0.748 (active). For the compound `O=C(Nc1ccc(Br)cc1)c1ccc(S(=O)(=O)N2CCCC2)cc1`, the fluorescence interference ratio was 0.938.

In the case of `O=C(COc1ccccc1Cl)Nc1ccc(O)cc1C(=O)O`, the fluorescence interference ratio is 1.

As for `COC(=O)c1cc(NC(=O)COc2ccc([N+](=O)[O-])cc2)cc(C(=O)OC)c1`, the fluorescence interference ratio was 1.05.

On to `COc1ccc2c(c1)-c1c(ssc1=S)C(C)(C)N2C(=O)COc1ccccc1`, for which the fluorescence interference ratio was 0.931. In the case of `Cc1cc(/C=N\O)c(C)n1-c1ccc(F)cc1`, the fluorescence interference ratio is 0.964. On to `Cc1ccc(NC(=O)c2ccc(NC(=O)c3ccc(Cl)cc3Cl)cc2)cc1`, for which the fluorescence interference ratio was 0.959.

Take `O=C(Nc1c(F)cc(F)cc1Br)c1cc2n(n1)C(C(F)(F)F)CC(c1ccc(Cl)cc1)N2` (stereo not given): the fluorescence interference ratio was 1.04.

On to `COc1ccc(Cl)cc1C(=O)N1CCN(c2cccc(Cl)c2)CC1`, for which the fluorescence interference ratio was 0.934. On to `COCCCNC(=O)CN(c1ccc(OC)cc1OC)S(=O)(=O)c1ccc(C)cc1`, for which the fluorescence interference ratio is 1.23 (active).

Consider `C=CCN1C(=O)/C(=C\c2cc(Cl)c(O)c(Cl)c2)SC1=S`, for which the fluorescence interference ratio is 0.772 (active). `Cc1cc(C)cc(N2C(=O)NC(=O)/C(=C\c3ccc(F)cc3)C2=O)c1`: the fluorescence interference ratio is 1.02. With `CCCCOCP(=O)(c1ccccc1)c1ccccc1`, the fluorescence interference ratio was 1.1. Consider `CCOC(=O)c1ccccc1NC(=O)/C(=C/c1cccc([N+](=O)[O-])c1)NC(=O)c1ccccc1`, for which the fluorescence interference ratio is 1.01. Regarding `Cc1cccc(CN2CCN(S(C)(=O)=O)CC2)c1`, the fluorescence interference ratio is 0.788 (active).

Consider `COc1ccc(N(CC(=O)NCc2ccncc2)S(=O)(=O)c2ccc(C)cc2)cc1`, for which the fluorescence interference ratio is 0.919. Next, `CCN(CC)c1ccc(/C=C2\C(=O)NC(=O)N(c3ccc(OC)cc3)C2=O)c(OC)c1`: 1.26 (active).

Turning to `O=Cc1ccc(/C=C2/SC(=S)N(c3cccc(Cl)c3)C2=O)cc1`, the fluorescence interference ratio is 1.1.

Turning to `CS(=O)(=O)N1CCN(C(=O)Cc2ccccc2)CC1`, the fluorescence interference ratio is 0.765 (active).

With `CCC(=O)CC(O)(c1ccccc1)C(F)(F)F` (stereo not given), the fluorescence interference ratio was 0.957. For `CCNC(=O)NC1C(NC(=O)NCC)N(C)C(=O)N1C` (stereo not given), the fluorescence interference ratio was 0.995. `COc1ccc(C(=O)COc2cc3c(C(=O)OC(C)C)c(C)oc3cc2Br)cc1`: the fluorescence interference ratio was 1.

For `O=c1oc2cc(OC/C=C/c3ccccc3)ccc2c2ccccc12`, the fluorescence interference ratio is 1.11. As to `N#Cc1c(N)nc2sc(C(=O)Nc3ccccc3)c(N)c2c1-c1ccco1`, the fluorescence interference ratio is 1.21 (active).

For the compound `O=C1C2C3C=CC(C3=C(c3ccccc3)c3ccccc3)C2C(=O)N1c1cccc(C(F)(F)F)c1` (stereo not given), the fluorescence interference ratio was 1.02. Consider `Cc1cccc(NC(=O)/C=C/c2ccc(F)cc2)c1`, for which the fluorescence interference ratio is 0.934.

Take `COc1ccc(CCNc2cc(N3CCOCC3)ccc2[N+](=O)[O-])cc1OC`: the fluorescence interference ratio was 0.856. Regarding `CCN1C(=O)C(=Cc2ccc(O)cc2)C(=O)NC1=S`, the fluorescence interference ratio is 1.02.

Turning to `COc1ccc(C2=NN(C(C)=O)C(c3ccccc3)C2)cc1` (stereo not given), the fluorescence interference ratio was 1.05. Turning to `O=C1/C(=C\c2cccc(Br)c2)SC(=S)N1c1cccc(C(F)(F)F)c1`, the fluorescence interference ratio was 0.626 (active). On to `Cc1cc(Nc2cccc(C(F)(F)F)c2)n2c(nc3ccccc32)c1C#N`, for which the fluorescence interference ratio was 1.06.

Take `COc1ccc(C(=O)Nc2ncc([N+](=O)[O-])s2)cc1OC`: the fluorescence interference ratio was 0.92.

With `Cc1ccc(OCC(=O)Nc2cc([N+](=O)[O-])ccc2Cl)cc1`, the fluorescence interference ratio is 1.03. As for `O=C(NCCCN1CCOCC1)C(=O)Nc1ccc(F)cc1`, the fluorescence interference ratio is 1.06. For `COc1ccc(N=Cc2sccc2C)c([N+](=O)[O-])c1`, the fluorescence interference ratio is 1.02. On to `CCCOc1ccc(C(=O)Nc2ccc(N(CC)CC)cc2)cc1`, for which the fluorescence interference ratio is 1.28 (active). With `CCc1ccccc1NC(=O)/C(=C/c1ccccc1)c1ccccc1`, the fluorescence interference ratio was 0.606 (active).

With `COC(=O)c1ccccc1NC(=O)c1cncc(Br)c1`, the fluorescence interference ratio was 0.974.

As for `O=C(CSc1ncc(-c2ccccc2)[nH]1)Nc1ccc(Br)cc1`, the fluorescence interference ratio is 0.959.

For the compound `CCC(C)c1ccc(NC(=O)c2ccc([N+](=O)[O-])cc2)cc1` (stereo not given), the fluorescence interference ratio was 1.06. As for `S=C(Nc1ccccc1)Nc1ccccc1NC(=S)Nc1ccccc1`, the fluorescence interference ratio is 1.03. Take `O=C(NC(=S)Nc1ccc([N+](=O)[O-])cc1O)c1ccc(Br)cc1`: the fluorescence interference ratio was 0.952. Take `COC(=O)C1=C(C)N=c2s/c(=C/c3ccccc3OC(C)=O)c(=O)n2C1c1ccc(OC(C)=O)cc1` (stereo not given): the fluorescence interference ratio was 0.949.

Turning to `Cc1cccc(NS(=O)(=O)c2ccc([N+](=O)[O-])cc2)n1`, the fluorescence interference ratio is 0.931. Consider `COc1ccc(NC(=O)c2cccc(Cl)c2Cl)cc1OC`, for which the fluorescence interference ratio is 0.784 (active). `O=C(/C=C/c1cc2c(cc1Br)OCO2)c1ccc(Cl)cc1`: the fluorescence interference ratio was 1.06. Next, `C=C(C)Cn1c(-c2ccc([N+](=O)[O-])cc2)n[nH]c1=S`: 1.03; `O=[N+]([O-])c1ccc(N2CCN(S(=O)(=O)c3ccccc3)CC2)cc1N1CCOCC1`: 1.11; `O=C(Nc1ccc(OC(F)(F)F)cc1)c1nn2c(c1Br)NC(c1cccs1)CC2C(F)(F)F` (stereo not given): 1. Under `COc1cc(NC(=O)c2cnn3c2NC(c2cccs2)CC3C(F)(F)F)c(OC)cc1Cl` (stereo not given) stands 0.659 (active); under `COc1ccc2[nH]cc(CCNC=O)c2c1`, 1.01; under `O=C(CSc1ccc(Cl)cc1Cl)Nc1cccc([N+](=O)[O-])c1`, 0.897. As to `CC(=O)c1ccc(NC(=O)c2c(Cl)cccc2Cl)cc1`, the fluorescence interference ratio is 1.03. Next, `COc1ccc(C(=O)/C=C/Nc2ccc(S(=O)(=O)N=C(N)N)cc2)cc1OC`: 0.963. On to `CC(=O)Nc1ccc(N2C(=O)C3C4CC(=O)C(c5ccccc54)C3C2=O)cc1` (stereo not given), for which the fluorescence interference ratio is 0.654 (active). Next, `Cc1cccc(C(=O)Nc2cccc(NC(=O)COc3ccccc3Cl)c2)c1`: 0.946; `COc1ccccc1NC(=O)c1cc(Nc2ccccc2)nc2ccccc12`: 1.05; `CC(=O)CC(=O)Nc1ccc2c(c1)OCCO2`: 1.13. Turning to `Cc1ccc(NC(=O)c2cccc(C(=O)Nc3ccc(C)cc3)n2)cc1`, the fluorescence interference ratio is 0.981. Next, `COC(=O)C1=C(O)/C(=C\c2ccccc2C(F)(F)F)N=C1C`: 0.891; `CCOC(=O)c1c(-c2ccc(C)cc2C)csc1NC(=S)NC(=O)c1ccccc1`: 1.21 (active); `O=C(NCCN1CCN(S(=O)(=O)c2ccccc2)CC1)C(=O)Nc1ccc(Br)cc1`: 1.01. Next, `CCOC(=O)c1sc(NC(=O)COc2ccc(C)cc2C)c(C(=O)OCC)c1C`: 0.985; `CC1(C(=O)Nc2ccccc2Cl)CC2c3ccccc3C1c1ccccc12` (stereo not given): 0.972; `O=C(NC(=S)Nc1ccc2oc(-c3cccnc3)nc2c1)c1ccc(Cl)cc1`: 0.998. With `CC(C)COc1ccc(C(=O)Nc2cc([N+](=O)[O-])ccc2Cl)cc1`, the fluorescence interference ratio is 0.656 (active). Consider `CCOC(=O)C(C#N)C(=S)Nc1ccccc1` (stereo not given), for which the fluorescence interference ratio is 1.02. Consider `O=C(Nc1nc2ccccc2s1)c1ccc2c(c1)OCO2`, for which the fluorescence interference ratio is 0.992. As for `CC(C)(C)N1C(=O)NC(=O)C(=Cc2cccs2)C1=O`, the fluorescence interference ratio was 1.01. Under `O=C(COC(=O)C1CCCN1C(=O)OCc1ccccc1)c1ccc(-c2ccccc2)cc1` (stereo not given) stands 1.04; under `C=CCc1ccccc1OCCn1cc(/C=C2/SC(=S)N(CC)C2=O)c2ccccc21`, 1.05; under `CN(C)c1ccc(/C=C2/SC(=S)N(c3ccc(F)cc3)C2=O)cc1`, 1.06.

Take `CCOC(=O)CSc1nnc(-c2cccc(Br)c2)o1`: the fluorescence interference ratio is 1.15. Take `O=C(CSc1nnc(-c2ccc(Br)cc2)o1)OCc1ccccc1`: the fluorescence interference ratio is 0.95.

For `O=[N+]([O-])c1ccc(N2CCN(CCO)CC2)cc1NC(c1ccccc1)c1ccccc1`, the fluorescence interference ratio is 0.793 (active). Next, `NC(=O)NC(c1ccccc1)c1ccc(I)cc1` (stereo not given): 1.01; `CCC1=NN(C(=O)c2cccc(Br)c2)C(O)(c2ccc(C)cc2)C1` (stereo not given): 0.942.

On to `CNC(=O)C1CC(=O)N(c2ccc(F)cc2)C1` (stereo not given), for which the fluorescence interference ratio is 1.11.

As to `O=C(CN(c1ccc(Br)cc1)S(=O)(=O)c1ccccc1)NCC1CCCO1` (stereo not given), the fluorescence interference ratio is 1.03.

As to `O=C(Nc1ccc(Oc2ccccc2)cc1)c1ccco1`, the fluorescence interference ratio is 0.978. As to `O=[N+]([O-])c1cccc(S(=O)(=O)NCc2ccccn2)c1`, the fluorescence interference ratio is 1.05. Next, `CCOC(=O)c1sc(NC(=O)c2ccc(OC)cc2)c(C(=O)OCC)c1C`: 1.02; `CCOC(=O)c1ccc(NC(=O)c2ccccc2OC)cc1`: 0.661 (active). For `Cc1ccc(C(=O)Nc2cccc(-c3nc4ccccc4o3)c2C)cc1`, the fluorescence interference ratio is 0.985. Turning to `C=CCN1C(=O)/C(=C/c2ccccc2OCc2ccc([N+](=O)[O-])cc2)SC1=S`, the fluorescence interference ratio is 1.07.
